Measured values from paper PMC4336329 (PLoS ONE, 2015).
About 14,000 (4.5%) of roughly 310,000 compounds showed an effect of 50% or more. The effect is printed as a negative number. This excerpt belongs to a sample that is enriched for strong results.

The compounds below were run against human ether-à-go-go-related gene (hERG) potassium channel (human, UniProt Q12809) (assay: primary screen, population patch clamp on CHO cells stably expressing hERG; higher = less effect of the substance).
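Further: peak tail current of the secondary pulse compared with the same well before compound.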

human ether-à-go-go-related gene (hERG) potassium channel, sequence (Q12809 whole entry, looked up): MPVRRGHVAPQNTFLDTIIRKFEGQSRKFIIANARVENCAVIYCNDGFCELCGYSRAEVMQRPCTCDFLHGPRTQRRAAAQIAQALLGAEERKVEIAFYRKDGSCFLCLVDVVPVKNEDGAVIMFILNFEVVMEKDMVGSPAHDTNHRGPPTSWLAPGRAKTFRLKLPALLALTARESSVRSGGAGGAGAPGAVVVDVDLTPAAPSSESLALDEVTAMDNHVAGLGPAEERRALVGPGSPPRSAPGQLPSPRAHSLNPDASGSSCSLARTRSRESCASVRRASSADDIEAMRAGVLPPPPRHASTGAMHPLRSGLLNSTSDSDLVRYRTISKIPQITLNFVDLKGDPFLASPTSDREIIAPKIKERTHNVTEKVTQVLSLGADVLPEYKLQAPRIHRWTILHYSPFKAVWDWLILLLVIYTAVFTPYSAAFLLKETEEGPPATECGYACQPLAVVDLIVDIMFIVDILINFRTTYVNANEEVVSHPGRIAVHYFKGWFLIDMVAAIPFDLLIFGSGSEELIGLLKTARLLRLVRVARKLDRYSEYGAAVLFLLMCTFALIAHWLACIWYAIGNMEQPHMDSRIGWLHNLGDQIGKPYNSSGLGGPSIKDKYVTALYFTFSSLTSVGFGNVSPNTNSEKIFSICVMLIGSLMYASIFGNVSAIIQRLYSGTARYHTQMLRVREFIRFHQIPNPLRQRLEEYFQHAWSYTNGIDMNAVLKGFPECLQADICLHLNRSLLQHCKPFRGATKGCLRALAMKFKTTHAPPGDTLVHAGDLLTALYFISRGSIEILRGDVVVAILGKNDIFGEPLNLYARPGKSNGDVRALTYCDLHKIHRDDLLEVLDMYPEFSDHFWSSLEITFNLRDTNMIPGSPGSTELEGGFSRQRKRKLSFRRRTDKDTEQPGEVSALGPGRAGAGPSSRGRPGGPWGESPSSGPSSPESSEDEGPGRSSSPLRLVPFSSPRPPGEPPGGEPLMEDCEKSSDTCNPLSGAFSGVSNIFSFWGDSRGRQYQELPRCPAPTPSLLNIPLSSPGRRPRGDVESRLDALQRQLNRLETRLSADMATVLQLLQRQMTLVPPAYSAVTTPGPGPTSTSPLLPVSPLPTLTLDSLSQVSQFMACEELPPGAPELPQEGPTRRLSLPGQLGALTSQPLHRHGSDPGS

Row | SMILES | hERG current change (%, negative = inhibition) at 10uM [%]
1 | CC(C(=O)Nc1cccc(Br)c1)c1ccc([N+](=O)[O-])cc1 (stereo not drawn) | -47.3
2 | CCOC(=O)c1ccc(Nc2cc(C)nc3ncnn23)cc1 | -15.1
3 | Oc1c(Cl)cc(Cl)cc1/C=N/c1nccs1 | -11.8
4 | c1cnc(N2CCN(c3nc4ccccc4n4cnnc34)CC2)nc1 | -27.6
5 | CC(OC(=O)Cc1c(F)cccc1Cl)C(=O)NC1(C#N)CCCCC1 (stereo not drawn) | -22.4
6 | CCCCN(C(=O)c1cc(CC)c(C)s1)c1c(N)n(CCC)c(=O)[nH]c1=O | -20.8
7 | CC1Cc2ccccc2N1S(=O)(=O)c1cccc(C(=O)NCCCn2ccnc2)c1 (stereo not drawn) | -50.1
8 | C=CCCc1ccc(C#N)c(SCc2c(C(=O)OCC)c3cc(OC(C)=O)c(Br)cc3n2C)n1 | -1.18
9 | CCN(CCCNC(=O)COc1cc(=O)n(CC)c2ccccc12)Cc1ccccc1 | -19.8
10 | O=C(c1cc2cc([N+](=O)[O-])ccc2oc1=O)N1CCN(c2ncccn2)CC1 | -0.285
11 | CCOc1ccc(CN2CCN(c3ncnc4scc(-c5ccccc5)c34)CC2)cc1 | -75.3
12 | COc1ccccc1C(=O)NC(=S)Nc1ccc(N2CCOCC2)c(Cl)c1 | 13.1
13 | O=C(CN1N=C(c2ccc(Cl)cc2)CCC1=O)NCCN1CCc2ccccc2C1 | -51.4
14 | CCc1ccc(CNC(=O)c2cc3c(C)nc4ccccc4c3o2)cc1 | -11.5
15 | C/C(=N\NC(=O)c1ccc(NS(=O)(=O)c2cccs2)cc1)c1ccc(O)cc1O | -0.956
16 | Cc1cc([N+](=O)[O-])cc(C)c1OCC(=O)N/N=C/c1ccc(OC(=O)c2ccccc2Br)cc1 | 4.23
17 | C=CCn1nc([N+](=O)[O-])nc1Sc1cccc2cccnc12 | -2.55
18 | COc1ccc(/C=N/NC(C)(C)C)c(OC)c1.Cl | 12.3
19 | O=C(COc1ccc(Cl)cc1)Nc1cccc(-c2ccc3nncn3n2)c1 | -51.9
20 | CC1CCN(C(=O)COc2ccc(S(=O)(=O)N3CCOCC3)cc2)CC1 | -1.39
21 | CCOC(=O)C1(CCOc2ccccc2)CCN(C(=O)CCSC)CC1 | -42
22 | COc1cc(C(=O)NCc2cccnc2)ccc1OCC(=O)Nc1cccc(C(F)(F)F)c1 | 3.13
23 | CCOC(=O)c1c(C)[nH]c(C(=O)CSc2ccccc2)c1C | 3.05

Row | SMILES | hERG current change (%, negative = inhibition) at 10uM [%]
24 | Cc1cccc(NC(=O)CSCC(=O)N2CCN(Cc3ccc4c(c3)OCO4)CC2)c1 | -23.3
25 | Cc1ccc(-c2noc(CN3CCCCC3)n2)cc1 | 34.6
26 | CC(c1nc2ccccc2c(=O)[nH]1)N1CCCN(S(=O)(=O)c2ccc(F)cc2)CC1 (stereo not drawn) | -59.1
27 | O=C(NCCCN1CCOCC1)c1cc(S(=O)(=O)N2CCN(c3ccccc3)CC2)ccc1Cl | -76.6
28 | CC1CCN(c2nc3c(c(=O)[nH]c(=O)n3C)n2Cc2ccccc2)CC1 | 7.99
29 | Cc1ccc2c(CC(=O)OC3CCOC3=O)coc2c1 (stereo not drawn) | 3.85
30 | CCOC(=O)c1c(NC(=O)CSc2nc3ccccc3[nH]2)sc2c1CC(C)(C)NC2(C)C | -45.2
31 | O=C1CCc2cc(S(=O)(=O)N3CCC(C(=O)NCc4ccccc4Cl)CC3)ccc2N1 | 4.83
32 | C/C(=N\NC(=O)CCC(=O)O)c1c(-c2ccccc2)c2cc(Br)ccc2[nH]c1=O | 6.72
33 | Fc1ccccc1C(c1nnnn1Cc1ccc2c(c1)OCO2)N1CCN(Cc2ccccc2)CC1 (stereo not drawn) | -55.3
34 | Cc1ccc(CNS(=O)(=O)c2cc3c(cc2C)NC(=O)CO3)cc1 | -39.8
35 | COc1ccc(-c2nc3ccccc3c(=O)n2-c2ccc(OC)cc2)cc1 | -4.5
36 | Fc1ccc(-c2nc3ccccn3c2NCc2ccc3c(c2)OCO3)cc1 | -24.3
37 | COc1ccc(Cn2c(=O)[nH]c3cc(C(=O)NC4CCN(Cc5ccccc5)CC4)ccc32)cc1 | -3.88
38 | CN(CCc1ccccn1)C(=O)CCC1CCCN(C(=O)NC2CCCCC2)C1 (stereo not drawn) | 17.4
39 | O=C(COC(=O)c1cc([N+](=O)[O-])ccc1N1CCOCC1)NCc1ccc(Cl)cc1Cl | -63
40 | O=C(Nc1ccc(CN2CCOCC2)cc1)c1ccc(N2CCCC2)c([N+](=O)[O-])c1 | -21.4
41 | Nn1cnc2cc3ccccc3cc2c1=O | 8.16
42 | COc1c2ccccc2nc2ccccc12 | 13.3
43 | CN1CCNC(=O)C1CC(=O)NCCc1ccccc1F (stereo not drawn) | 13.4
44 | COCCCn1c(=N)c(C(=O)NCC2CCCO2)cc2c(=O)n3cccc(C)c3nc21 (stereo not drawn) | -73.1
45 | C/C(=N/NC(=O)CNC(=O)C1COc2ccccc2O1)c1ccc([N+](=O)[O-])cc1 (stereo not drawn) | -64.7
46 | Br.CCOC(=O)c1c(CSC(=N)N)n(C)c2cc(Br)c(OC(C)=O)cc12 | -68.7

Row | SMILES | hERG current change (%, negative = inhibition) at 10uM [%]
47 | Cc1ccc(N/C=C/C(=O)C(C)(C)C)c(O)c1 | -5.33
48 | CCC/C(=N\NC(=O)CNC(=O)c1ccc(Cl)cc1)c1ccccc1 | -1.56
49 | CCOC(=O)C(C)/C(C)=N/NC(N)=S (stereo not drawn) | 14.4
50 | O=C1OC(c2ccc(Cl)cc2)=C/C1=C/c1cccnc1 | 23.3
51 | Cc1ccc2cc(C)c3nnc(SCC(=O)NCc4ccco4)n3c2c1 | -25.5
52 | COc1cccc(NC(=O)[C@H](CC(C)C)NC(=O)[C@@H]2Cc3ccccc3CN2)c1 | -16
53 | COc1ccc2c(c1OC)C(=O)OC2Nc1nc(-c2ccccc2)cs1 (stereo not drawn) | 8.12
54 | Cc1cc(C)cc(-n2ncc3c2CCCC3NC(=O)c2csnn2)c1 (stereo not drawn) | -110
55 | COc1ccccc1NC(=O)C1(C)Cc2ccccc2C(=O)O1 (stereo not drawn) | -10.2
56 | Cc1nn(S(=O)(=O)c2ccccc2)c(C)c1Sc1ccc([N+](=O)[O-])cc1 | -6.26
57 | CCN1C(=O)CC(NCc2ccc3c(c2)OCO3)C1=O (stereo not drawn) | -9.23
58 | CC(=O)c1c(N2CCN(Cc3ccccc3)CC2)[nH]c(-c2ccccc2)nc1=S | 2.17
59 | N#Cc1ccc(OCCN2CCc3ccccc3C2)cc1 | -45.2
60 | O=C(Nc1ccc([N+](=O)[O-])cc1)C1(c2ccccc2)CCOCC1 | -69.1
61 | O=C(CSc1nnc(-c2ccco2)n1Cc1ccco1)NCc1ccccc1 | -50.8
62 | O=C(Cn1ccc([N+](=O)[O-])n1)Nc1nc2ccccc2s1 | -45.8
63 | CCOc1ccc(-c2cc(C(=O)N/N=C(\C)c3cccnc3)c3ccccc3n2)cc1 | 10.6
64 | O=C(CNC(=O)c1cccs1)NCCN1CCN(c2ccccc2F)CC1 | -35.3
65 | Cc1ccc(C)c(OCC(O)CN2CCC(C)CC2)c1C (stereo not drawn) | -33.6
66 | CCS(=O)(=O)Nc1cccc(C2=NN(S(C)(=O)=O)C(c3ccccc3)C2)c1 (stereo not drawn) | -14.6
67 | Cc1ccc(CNC(=O)CCC(=O)Nc2nnc(C3CCCCC3)s2)cc1 | 17.6
68 | Cc1nc2cc(C(F)(F)F)ccc2n1C1CCN(C(=O)N2CCOCC2)CC1 | -55.7
69 | CSc1nc2ccc(NC(=O)C3CCCO3)cc2s1 (stereo not drawn) | -0.62

Row | SMILES | hERG current change (%, negative = inhibition) at 10uM [%]
70 | COc1ccc(CNC(=O)C2CCN(S(=O)(=O)c3cccc4nonc34)CC2)cc1 | -0.634
71 | CCCC(=O)Nc1ccc(C(=O)O)cc1NC(=O)CCC | 8.09
72 | COc1ccc(CN2CCN(CC=C(C)C)C(CCO)C2)cc1Cn1cncn1 (stereo not drawn) | -0.719
73 | O=C(COC(=O)c1ccccc1C(=O)c1ccccc1)NCCc1ccccc1 | -64.8
74 | O=[N+]([O-])c1cc(CN2CCCCCC2)ccc1O | 9.47
75 | COc1ccc(CNC(=O)c2cccc(NC(=O)c3ccccc3)c2)cc1 | -71.5
76 | COc1ccc(OCC(=O)Nc2cccc(C(C)=O)c2)cc1 | -7.29
77 | CN(CC(=O)Nc1ccc(OC(F)(F)F)cc1)C(=O)C1CCC1 | -1.21
78 | O=C(NCC(c1cccnc1)N1CCN(c2ccc(F)cc2)CC1)c1ccco1 (stereo not drawn) | -47.7
79 | O=C(c1cc(=O)[nH]c2ccccc12)N1CCc2ccccc2C1 | 11
80 | O=[N+]([O-])c1cccc(-c2ccc(C(=S)N3CCN(c4ccccc4)CC3)o2)c1 | 27.7
81 | COC(=O)c1ccccc1NC(=O)Cn1nc2n(C)c3ccccc3n2c(=O)c1=O | -3.54
82 | O=C(c1cccc(-n2cnnn2)c1)N1CCOCC1 | -8.49
83 | CCOC(=O)c1c(CSC(=N)N)n(-c2ccccc2)c2cc(Br)c(OC(C)=O)cc12 | -77.9
84 | COc1cccc(C(=O)N2CCC3(CC2)OCCO3)c1 | 20.3
85 | CC1CCCN(C(=S)Nc2ccc3nc4n(c(=O)c3c2)CCCCC4)C1 (stereo not drawn) | -66.1
86 | O=C(O)c1ccc(NC(=S)NC(=O)c2ccc(-c3ccccc3)cc2)cc1 | 19.4
87 | O=c1cc(-c2ccccc2)[nH]n1-c1nc2ccccc2s1 | 14.2
88 | NC(=O)C1(N2CCCCC2)CCN(C(=O)c2cccn3c(=O)c4cc(Cl)ccc4nc23)CC1 | -30.1
89 | COc1ccccc1C(=O)Nc1ccnn1C1CCN(Cc2cn(C)c3ccccc23)CC1 | -83.6
90 | COC(=O)c1sc(S(=O)(=O)NCc2ccccc2)c(C(=O)OC)c1C | -50.4
